This is an account of results in PubChem BioAssay (NCI).

Experiment in all cases: NCI-60 one-dose screen, 48 h (100 = growth as untreated, 0 = no growth, -100 = all killed)
One assay relates to NCI-H522 lung. The settings on record: 10 µM unless noted.
Another assay has as its system COLO 205 colon. The settings on record: 10 µM.
In another assay the test system is MALME-3M melanoma. Conditions: 10 µM unless noted.
Another assay concerns RXF 393 renal. The settings on record: 10 µM unless noted.
The test system of another assay is U251 CNS. Conditions: 10 µM unless noted.
For the next assay, the system named is LOX IMVI melanoma. Conditions: 10 µM unless noted.
The subject of a further assay is TK-10 renal. Conditions: 10 µM unless noted.
In the next assay the test system is CCRF-CEM leukemia. The settings on record: 10 µM unless noted.
In another assay the test system is MOLT-4 leukemia. The settings on record: 10 µM.
A further assay concerns SR leukemia. The settings on record: 10 µM.
A further assay has as its system RPMI-8226 leukemia. Conditions: 10 µM unless noted.
Another assay has as its system SK-OV-3 ovarian. Conditions: 10 µM unless noted.
The test system of a further assay is BT-549 breast. Conditions: 10 µM.
For a further assay, the system named is SW-620 colon. The settings on record: 10 µM unless noted.
In another assay the test system is EKVX NSCLC. The settings on record: 10 µM unless noted.
The next assay deals with HCT-116 colon. The settings on record: 10 µM unless noted.
The test system of another assay is M14 melanoma. The settings on record: 10 µM unless noted.
The test system of a further assay is CAKI-1 renal. The settings on record: 10 µM unless noted.

About 83,000 compounds went through this panel and 20% of them were active in at least one assay; those are over-represented in the sample as a whole.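 Percent growth is the endpoint: 0 to 100 indicates growth inhibition (40 means 60% inhibition), 0 means no net growth, and negative values indicate cell death.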 Unmarked numbers belong to inactive results. Active and inactive are the calls of the source. How the source made its calls: active means growth percent below 10; inactive means the rest.

With `CN1CC2CCC(C1)C2=O`, the growth is 92.1% with NCI-H522 lung; 106% with COLO 205 colon; 79.2% in the assay with MALME-3M melanoma; 119% with RXF 393 renal; 101% in the assay on U251 CNS; 98.1% in the assay with LOX IMVI melanoma. Besides, the growth in the assay with TK-10 renal was 93%; in the assay on CCRF-CEM leukemia, 94.4%; in the assay with MOLT-4 leukemia, 91.3%; in the assay with SR leukemia it was 82.7%; with RPMI-8226 leukemia, 98.9%; in the assay with SK-OV-3 ovarian it was 91.8%. The growth in the assay with BT-549 breast is 88.8%; in the assay on SW-620 colon, 104%.

With `COC1=CC(=O)OC(CCc2ccc3c(c2)OCO3)C1` (stereo not given), the growth was 76.9% with NCI-H522 lung; 108% in the assay on COLO 205 colon; 136% in the assay on MALME-3M melanoma; 70.2% with RXF 393 renal; 89% with U251 CNS; 98.5% in the assay on LOX IMVI melanoma. For the same compound, the growth with EKVX NSCLC was 122%; in the assay on TK-10 renal it was 102%; in the assay with CCRF-CEM leukemia, 85.4%; in the assay on MOLT-4 leukemia, 121%; in the assay on SR leukemia, 122%; in the assay on RPMI-8226 leukemia, 107%. Besides, the growth with SK-OV-3 ovarian is 112%; in the assay with BT-549 breast, 92.5%; in the assay on SW-620 colon, 102%; in the assay with HCT-116 colon, 106%.

For the compound `CCC1([N+](=O)[O-])COP(=O)(NCc2cccnc2)OC1` (stereo not given), the growth with NCI-H522 lung is 109%; in the assay on COLO 205 colon it was 119%; with RXF 393 renal, 106%; in the assay with M14 melanoma, 109%; with U251 CNS it was 107%; in the assay on LOX IMVI melanoma it was 102%. The growth in the assay with EKVX NSCLC was 106%; in the assay with TK-10 renal it was 109%; in the assay on CAKI-1 renal, 103%; in the assay on CCRF-CEM leukemia, 101%; in the assay on MOLT-4 leukemia it was 111%; in the assay on SR leukemia it was 105%. In addition, the growth is 104% with RPMI-8226 leukemia, 94.4% with SK-OV-3 ovarian, 105% in the assay with SW-620 colon and 103% in the assay with HCT-116 colon.

Regarding `CC1(C)CC2(CC(C)(C)c3cc(O)c(O)cc32)c2cc(O)c(O)cc21`, the growth is 37.4% in the assay with NCI-H522 lung; 102% in the assay with COLO 205 colon; 101% in the assay on MALME-3M melanoma; 85.8% in the assay on RXF 393 renal; 98.1% with M14 melanoma; 92.3% in the assay on U251 CNS. For the same compound, the growth in the assay with LOX IMVI melanoma is 94.8%; with EKVX NSCLC, 95.1%; in the assay on CAKI-1 renal, 92.3%; in the assay on CCRF-CEM leukemia it was 84.5%; with MOLT-4 leukemia, 71.6%; in the assay on SR leukemia it was 70.3%. Further, the growth was 103% in the assay on RPMI-8226 leukemia; 97.1% in the assay on SK-OV-3 ovarian; 111% in the assay on BT-549 breast; 95.7% in the assay on SW-620 colon; 85.4% in the assay on HCT-116 colon.

Regarding `CC1(C)N=C(N)N=C(N)N1c1ccc(CCC(=O)Nc2cccc(S(=O)(=O)F)c2)cc1`, the growth is 91.1% in the assay with NCI-H522 lung; 93.4% in the assay on COLO 205 colon; -7.62% (active) in the assay with MALME-3M melanoma; 64.7% in the assay on RXF 393 renal; 42.3% with U251 CNS; 23.5% in the assay with LOX IMVI melanoma. Moreover, the growth with TK-10 renal is 98.9%; with CAKI-1 renal, -5.98% (active); with MOLT-4 leukemia, 82.7%; with SR leukemia it was 35.6%; in the assay with SK-OV-3 ovarian, 101%; with BT-549 breast it was 84.9%. In addition, the figures for the growth in the assay on SW-620 colon and in the assay on HCT-116 colon were 52.3% and 41.3%, respectively.

Regarding `O=C1NC(=O)C(Cc2ccccc2)(Cc2ccccc2)C(=O)N1`, the growth is 97.8% in the assay with NCI-H522 lung; 125% in the assay on COLO 205 colon; 113% in the assay with RXF 393 renal; 103% with M14 melanoma; 90.4% in the assay with LOX IMVI melanoma; 109% with EKVX NSCLC. Moreover, the growth in the assay on TK-10 renal was 99.5%; in the assay with CCRF-CEM leukemia, 101%; with MOLT-4 leukemia it was 100%; in the assay on SR leukemia it was 99.6%; with RPMI-8226 leukemia it was 96.4%; in the assay with SK-OV-3 ovarian, 89.2%. Besides, the results for the growth in the assay on BT-549 breast, with SW-620 colon and in the assay with HCT-116 colon were 118%, 107% and 107%, respectively.

For the compound `C[C@]12CC[C@H]3[C@@H](C[C@@H]4N=C(c5ccc(O)cc5)S[C@@]45C[C@H](O)CC[C@]35C)[C@@H]1CC[C@@H]2O`, the growth in the assay with NCI-H522 lung is 41.2%; in the assay on COLO 205 colon it was 77.7%; with MALME-3M melanoma, 72.4%; in the assay with RXF 393 renal, -46.3% (active); with M14 melanoma it was 60.5%; in the assay on U251 CNS, 20.1%. Besides, the growth was 63.6% with EKVX NSCLC; 61.3% with CAKI-1 renal; 13.1% in the assay with CCRF-CEM leukemia; -23.2% (active) with MOLT-4 leukemia; 5.95% (active) in the assay on SR leukemia; -36.9% (active) with RPMI-8226 leukemia. The growth with SK-OV-3 ovarian was 38.6%; in the assay on BT-549 breast it was 59.3%; with SW-620 colon it was 71.7%.

With `Cc1ccc(N)cc1[As]=[As]c1cc(N)ccc1C` (stereo not given), the growth in the assay on NCI-H522 lung is -88.2% (active); in the assay on COLO 205 colon it was -69.3% (active); with MALME-3M melanoma it was -90.7% (active); in the assay with U251 CNS, -98.7% (active); with LOX IMVI melanoma, -56.9% (active); in the assay with CAKI-1 renal it was -91.2% (active). The growth was -38% (active) in the assay on CCRF-CEM leukemia; -43.7% (active) in the assay with SR leukemia; -40.2% (active) in the assay on RPMI-8226 leukemia; 75.3% in the assay with SK-OV-3 ovarian; -93.6% (active) in the assay with BT-549 breast; -57% (active) in the assay on SW-620 colon. Also, the growth in the assay with HCT-116 colon is -79.4% (active).

With `C[CH2][Sn]([CH2]C)([CH2]C)[NH]S(=O)(=O)c1ccc(C)cc1`, the growth in the assay with NCI-H522 lung is 110%; with COLO 205 colon, 128%; in the assay with MALME-3M melanoma, 110%; with RXF 393 renal, 123%; with M14 melanoma, 108%; with U251 CNS it was 99.5%. Besides, the growth in the assay with LOX IMVI melanoma is 92.3%; in the assay with EKVX NSCLC, 99%; in the assay with TK-10 renal, 109%; in the assay with CCRF-CEM leukemia, 108%; with SR leukemia, 99.7%; with RPMI-8226 leukemia it was 115%. Moreover, the growth with SK-OV-3 ovarian is 110%; with HCT-116 colon it was 106%.

Regarding `CNc1ccc(C(=O)CC(O)CCC(C)C2OC(=O)CC(O)CC(=O)CC(O)CC(O)CC(O)CC(O)CC3(O)CC(O)C(C(=O)OC)C(CC(O[C@@H]4O[C@H](C)[C@@H](O)[C@H](N)[C@@H]4O)/C=C/C=C/C=C/C=C/C=C/C=C/C=C/C2C)O3)cc1` (stereo not given in full), the growth in the assay with NCI-H522 lung was -13.2% (active); with COLO 205 colon, 2.91% (active); in the assay on MALME-3M melanoma, -78.6% (active); in the assay on RXF 393 renal it was -20% (active); in the assay on M14 melanoma, -47.5% (active); with U251 CNS it was 23.8%. Further, the growth is -9.97% (active) in the assay with EKVX NSCLC; -47.6% (active) in the assay with TK-10 renal; 14.9% in the assay with CCRF-CEM leukemia; -13.8% (active) in the assay with MOLT-4 leukemia; -11.5% (active) with SR leukemia; 18.3% in the assay with RPMI-8226 leukemia. Besides, the growth in the assay with SK-OV-3 ovarian was 2.49% (active); in the assay with BT-549 breast it was -16.8% (active); in the assay with SW-620 colon, 37%; with HCT-116 colon, -16.4% (active).
